In PubChem BioAssay one finds composite z-score data, which are given here for 28 compounds.

The assay has as its system Chordin-like protein 2 (CHRDL2). Description: compounds binding chordin-like 2 – biochemical, small-molecule microarray, 635 nm fluorescence, primary screen (AID 1126).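 Further: printed compound slides probed with Chrdl2 protein at 4 µg/mL for 1 h at 4 C; score merges 667 nm emission intensity with signal to noise over three replicate slides.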 Conditions: fluorescence 635 nm, higher = more signal.
In turn, `Cc1ccccc1C(O)C1C=CC2C(=O)N(C)C(=O)C2N1N(c1ccccc1)c1ccccc1` (stereo not drawn) returned a composite z-score of 0.682.
Under `COc1ccc([Si](C)(C)[C@@H]2[C@@H](CC(=O)N(CCO)Cc3ccccc3)O[C@]3(C(=O)N(Cc4cccc(N5C(=O)c6cccc7cccc5c67)c4)c4ccccc43)[C@H]2C)cc1` stands 0.432.
The value for `C=C[C@@H](COC(C)=O)N(C(=O)OC(C)(C)C)S(=O)(=O)c1ccc(Br)cc1` was 1.4; that for `C=C(COC)/C(=C/C[C@H](OC(C)=O)c1ccc(OCCO)cc1)c1cc(C(=O)OC)ccc1OC` was 0.501.
The value for `Cc1ccc(S[C@]2(C(=O)NCC(F)(F)F)CC(=O)N(Cc3ccccc3C(F)(F)F)[C@@H]2c2ccc(CO)cc2I)cc1` was -1.41; that for `COC(=O)[C@@]1(Cc2ccc(F)cc2)[C@H]2c3cc(C(=O)N4CCCC4)n(CCc4ccc(O)c(O)c4)c3C[C@H]2CN1C(=O)c1ccccc1` was -0.113; that for `COCCOC(=O)N1C(=O)[C@@]2(c3cc(C#CCC(C(=O)OC)C(=O)OC)ccc31)[C@H](C(=O)N1CCc3cc(OC)c(OC)cc3C1)[C@H]1C(=O)O[C@H](c3ccccc3)[C@H](c3ccccc3)N1[C@@H]2c1ccc(OCCO)cc1` was 0.837.
Regarding `COc1ccc(CCN2C(=O)[C@@]3(Cc4ccccc42)c2ccccc2C(=O)N(Cc2ccccc2OC)[C@H]3c2ccc(CO)cc2)cc1`, the composite z-score was -0.761.
Under `CN(C)CCCNC(=O)[C@@]1(c2ccc([N+](=O)[O-])cc2)CC(=O)N(CC23CC4CC(CC(C4)C2)C3)[C@@H]1c1ccc(CO)cc1I` stands 0.731; under `CCCC[C@@H]1C[C@H]1[C@@H](NC(=O)c1cccs1)c1ccc(C(F)(F)F)cc1`, 0.149; under `COC(=O)C1=CC(CCCO)=CC(C2CC2)N(C)C=C1C(=O)OC` (stereo not drawn), -0.761.
The value for `CC(=O)c1ccc(C(O)C2C=CC3C(=O)N(c4ccccc4)C(=O)C3N2Nc2ccc(C#N)cc2)cc1` (stereo not drawn) was -0.624; that for `COCCOC(=O)N1C(=O)[C@@]2(c3cc(C#CC4=CCCCC4)ccc31)[C@H](c1ccc(OCCO)cc1)N1[C@H](c3ccccc3)[C@H](c3ccccc3)OC(=O)[C@H]1[C@@H]2C(=O)NC[C@H](O)c1ccccc1` was 1.41.
The value for `CCCC[C@@H]1C[C@H]1[C@@H](NC(=O)Cc1ccccc1)c1ccc(-c2ccccc2)cc1` was -0.436.
For the compound `CCCCN1CC=CC23O[C@@H]4/C=C\CCC(C)OC(=O)C4[C@H]2C(=O)N(C(CO)C(C)C)[C@@H]3C1=O` (stereo partly drawn), the composite z-score is 0.212.
In turn, `CO[C@H]1O[C@H](CO)[C@@H](OC(=O)Nc2ccccc2-c2ccccc2)[C@H](OC(=O)Nc2ccc3c(c2)OCO3)[C@H]1OC(=O)Nc1ccc2c(c1)OCO2` displayed a composite z-score of 0.454.
Under `C=CCN1C(=O)[C@@]2(O[C@@H](CCn3cc([C@H](O)c4ccccc4)nn3)[C@H]([Si](C)(C)c3ccc(OC)cc3)[C@H]2C)c2cc(N3CCC3=O)ccc21` stands 0.163.
The value for `C=CCN1C(=O)[C@@]2(CCS(=O)(=O)c3ccccc3)N=C(c3ccc(OCCCO)cc3)O[C@H]2c2ccccc21` was 0.83; that for `COC(=O)CCCCCCC(=O)Nc1ccc(NC(=O)CCCC[P+](c2ccccc2)(c2ccccc2)c2ccccc2)cc1` was 1.26.
Under `CC(CO)N1C(=O)[C@@H]2[C@H]3C(=O)OCC=C[C@H]3OC23C=CCN(C(C)(C)C)C(=O)[C@@H]13` (stereo partly drawn) stands -0.508; under `[N-]=[N+]=Nc1ccccc1[C@@H]1OC(c2ccc(OCCCO)cc2)=N[C@]1(Cc1ccccc1)C(=O)NCC(O)CO` (stereo partly drawn), -0.638; under `CC1CC/C=C\[C@H]2OC34C=CCN(c5ccc(Cl)cc5)C(=O)[C@H]3N(CCCCCO)C(=O)[C@]4(C)C2C(=O)O1` (stereo partly drawn), -1.67.
For the compound `C=CCC(OC(C)=O)[C@@H]1[C@@H](N(Cc2cccc3ccccc23)C(=O)c2cccc3ccccc23)c2cc(OCCCO)ccc2N1C(=O)c1ccc(-c2ccccc2)cc1` (stereo partly drawn), the composite z-score came to 0.25.
Under `CN1C(=O)C2C=CC(C(O)c3ccccn3)N(N(c3ccccc3)c3ccccc3)C2C1=O` (stereo not drawn) stands 0.227; under `CC(C)(C)N1CC=CC23O[C@@H]4C=CCCOC(=O)C4[C@H]2C(=O)N(CCO)[C@@H]3C1=O` (stereo partly drawn), -0.267.
The value for `Cc1ccc(S[C@]2(C(=O)NCCCN(C)C)CC(=O)N(C3CCCCC3)[C@@H]2c2ccc(CO)cc2)cc1` was -1.18; that for `CCOc1cc(C(O)C2C=CC3C(=O)N(c4ccccc4)C(=O)C3N2Nc2ccc(C#N)cc2)ccc1O` (stereo not drawn) was -0.879.
Under `COCCOC(=O)N1C(=O)[C@@]2(c3cc(C#Cc4ccc(OC)cc4)ccc31)[C@H](C(=O)Nc1nc3ccccc3s1)[C@H]1C(=O)O[C@H](c3ccccc3)[C@H](c3ccccc3)N1[C@@H]2c1ccc(OCCO)cc1` stands 0.68.
